Measured values taken from PubChem BioAssay AID588511 (Johns Hopkins Ion Channel Center, 2011).
Hit rate of the full screen: of about 310,000 compounds, about 3,600 (1.2%) were called active.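 How the source made its calls: active means ratio plate-corrected score three or more library SD toward inhibition, starting fluorescence score within five deviations; inactive means the rest.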 The sample as a whole holds a higher share of actives than the screen did.

Each compound was assayed against Anoctamin-1 (Mus musculus) (UniProt Q8BHY3) (assay: TMEM16A chloride channel inhibitors, primary screen, cell-based, HTS (AID 588511;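 on normalized B-score (activity score, 25-100; higher = stronger inhibition): score derived from kinetic fluorescence span divided by baseline fluorescence per well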)). Conditions: HEK293 TMEM16A/YFP iodide influx fluorescence, ionomycin; at 10 µM.
Anoctamin-1 (Mus musculus), sequence (Q8BHY3 whole entry, looked up): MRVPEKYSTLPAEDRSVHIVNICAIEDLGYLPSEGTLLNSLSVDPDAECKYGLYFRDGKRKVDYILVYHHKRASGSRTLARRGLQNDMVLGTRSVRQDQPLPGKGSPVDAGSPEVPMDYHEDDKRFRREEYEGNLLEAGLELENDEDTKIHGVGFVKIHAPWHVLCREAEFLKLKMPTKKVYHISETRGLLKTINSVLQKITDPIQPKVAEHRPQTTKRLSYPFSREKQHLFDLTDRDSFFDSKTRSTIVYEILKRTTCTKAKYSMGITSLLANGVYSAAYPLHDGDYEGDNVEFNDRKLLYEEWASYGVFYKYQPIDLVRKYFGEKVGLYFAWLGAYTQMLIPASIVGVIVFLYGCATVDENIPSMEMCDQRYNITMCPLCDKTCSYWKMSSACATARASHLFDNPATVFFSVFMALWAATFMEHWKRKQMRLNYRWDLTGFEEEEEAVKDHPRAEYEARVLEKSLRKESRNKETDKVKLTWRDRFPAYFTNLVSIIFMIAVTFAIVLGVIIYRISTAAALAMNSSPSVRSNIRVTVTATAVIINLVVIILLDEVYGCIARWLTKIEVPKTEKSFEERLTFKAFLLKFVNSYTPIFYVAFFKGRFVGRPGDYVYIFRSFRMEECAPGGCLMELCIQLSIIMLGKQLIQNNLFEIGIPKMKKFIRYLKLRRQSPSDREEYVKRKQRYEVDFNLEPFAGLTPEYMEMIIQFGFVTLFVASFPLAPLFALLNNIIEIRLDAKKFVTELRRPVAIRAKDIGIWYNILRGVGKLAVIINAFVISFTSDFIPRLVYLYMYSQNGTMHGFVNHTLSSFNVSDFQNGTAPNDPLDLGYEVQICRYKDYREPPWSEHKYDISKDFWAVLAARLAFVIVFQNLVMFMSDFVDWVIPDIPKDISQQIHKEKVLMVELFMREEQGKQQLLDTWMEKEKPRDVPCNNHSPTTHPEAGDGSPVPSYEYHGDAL

SMILES	normalized B-score (activity score, 25-100; higher = stronger inhibition)
O=C(NC1CCC(O)CC1)c1ccccc1OCc1ccc(F)cc1 (configuration not stated)	inactive
Cc1ccc(-c2noc(CSc3nnc(-c4cccs4)n3C)n2)cc1	inactive
Oc1c(Cl)cc(Cl)c(Cl)c1Cc1c(O)c(Cl)cc(Cl)c1Cl	100 (active)
CCOc1ccc(S(=O)(=O)N2CCCC(C(=O)N3CCC(C(N)=O)CC3)C2)cc1Cl (configuration not stated)	inactive
CN(C)CCCN1C(=O)CSC1c1ccc([N+](=O)[O-])cc1 (configuration not stated)	inactive
COc1cc(CNCc2ccc(OC)c3ccccc23)cc(OC)c1OC	inactive
COc1ccccc1-n1cnc2cc(NS(=O)(=O)c3ccccc3)ccc21	inactive
Cc1ccc(N2CC(C(=O)N3CCC4(CC3)CC(=O)c3ccccc3O4)CC2=O)cc1C (configuration not stated)	inactive
O=C(Nc1ccc(Cl)cc1)/C(=C1\CCCN1)[N+](=O)[O-]	inactive
O=c1c(-c2cccc(Cl)c2)c[nH]n1-c1ccccc1	inactive
Cc1nn(-c2ccc([N+](=O)[O-])cc2)c(N)c1-c1ccccc1	inactive
CC(C)OCCCNC(=O)c1cc(Sc2ccc(F)cc2)nc2ccccc12	inactive
CC(=O)Oc1ccccc1C(=O)Nc1ncc([N+](=O)[O-])s1	100 (active)
Cc1cc(C=O)c(C)n1-c1ccc(NC2CCCCC2)c([N+](=O)[O-])c1	100 (active)
C[C@@H]1NC(=O)c2cc([N+](=O)[O-])cc(F)c2NCCC[C@@H](C(N)=O)NC(=O)[C@H](CC(N)=O)NC1=O	inactive
Fc1cc(F)c2nc(N3CCOCC3)sc2c1	inactive
COC(=O)c1ccc(COC(=O)C2CCN(S(=O)(=O)c3c(Cl)cccc3Cl)CC2)o1	inactive
Cc1nc(SCC(=O)N2CCc3ccccc3C2)c2c(C)c(C)sc2n1	100 (active)
COc1cc(SC#N)ccc1N=Cc1c(C)[nH]n(-c2ccc(C)cc2)c1=O	inactive
CC(C)(C)c1cc(NC(=O)NN2CCOCC2)nn1-c1c(Cl)cc(Cl)cc1Cl	inactive
CC(=O)NCCc1ccc(S(=O)(=O)Nc2ccc(C)c(S(=O)(=O)N3CCOCC3)c2)cc1	inactive

SMILES	normalized B-score (activity score, 25-100; higher = stronger inhibition)
CCOC(=O)c1ccc(-n2c(CCC(=O)O)ccc2-c2ccccc2)cc1	inactive
Cc1ccc2cc(C)c(N3CCN(c4ccc(F)cc4)CC3)nc2c1	inactive
CC(=O)c1c(C)[nH]c(C(=O)COC(=O)CCOc2ccc(C)cc2)c1C	inactive
O=C(CSCc1ccc(Cl)cc1)N1CCN(Cc2ccc3c(c2)OCO3)CC1	100 (active)
CS(=O)(=O)N(CC(=O)N1CCOCC1)c1cccc(Cl)c1Cl	inactive
O=C(Nc1nc2ccc([N+](=O)[O-])cc2s1)c1ccc(S(=O)(=O)N2CCCc3ccccc32)cc1	100 (active)
O=C(OCC1O[C@@H](OC(=O)c2cc(O)c(O)c(O)c2)[C@@H](OC(=O)c2cc(O)c(O)c(O)c2)[C@@H](OC(=O)c2cc(O)c(O)c(O)c2)[C@@H]1OC(=O)c1cc(O)c(O)c(O)c1)c1cc(O)c(O)c(O)c1 (some centres not stated)	inactive
Cn1nnnc1SCC(=O)Nc1nc2ccccc2s1	inactive
N#CC1=C(SCc2ccccc2)NC(=O)C(C#N)C12CCCC2 (configuration not stated)	25 (active)
O=C(Nc1nc2c(F)cc(F)cc2s1)C1COc2ccccc2O1 (configuration not stated)	inactive
O=C(NC(=S)Nc1ccc(S(=O)(=O)N2CCOCC2)cc1)c1ccccc1[N+](=O)[O-]	inactive
COc1cccc(CNS(=O)(=O)c2ccc3c(c2)CC(C)N3C(C)=O)c1 (configuration not stated)	inactive
O=C(NCCCN1CCCC1=O)C(=O)NCC1OCCN1S(=O)(=O)c1ccc(Br)cc1 (configuration not stated)	inactive
CCc1ccccc1NC(=O)CSc1nnc(CCNC(=O)OC(C)(C)C)o1	inactive
O=C(OC1CCOC1=O)c1cccc(S(=O)(=O)Nc2ccc(F)cc2)c1 (configuration not stated)	inactive
COC(=O)c1cc(OCC(=O)NC2CCCc3ccccc32)cc(C(=O)OC)c1 (configuration not stated)	inactive
COc1ccc(S(=O)(=O)N2CCN(C(=S)NCC3CCCO3)CC2)cc1OC (configuration not stated)	inactive
COc1ccc(NC(=O)C2=CC(c3ccc(OC)c(OC)c3)=NS(=O)(=O)N2C)cc1	25 (active)
Fc1ccc(CSc2nnc(-c3cc4c(s3)-c3ccccc3CC4)o2)cc1	100 (active)
CCCCn1c(N)c(N(CC(C)C)C(=O)CN(C)S(=O)(=O)c2ccc(F)cc2)c(=O)[nH]c1=O	inactive
O=C(CCN1C(=O)c2ccccc2C1=O)C1=NN[C@@H]2C(=O)N(c3ccc(F)cc3)C(=O)[C@H]12	inactive

SMILES	normalized B-score (activity score, 25-100; higher = stronger inhibition)
C=CCC1(CC=C)CCCN1C(=O)c1cc(COc2ccc(-n3cncn3)cc2)on1	100 (active)
COc1cccc(C(=O)NCCS(=O)(=O)NCC2CCCO2)c1 (configuration not stated)	inactive
O=C(CCc1ccccc1)Nc1ncc([N+](=O)[O-])s1	inactive
S=C(NCc1ccco1)Nc1ccc2c(c1)OCCO2	inactive
CC(=O)Nc1c2c(nn1-c1ccc(C)cc1C)CS(=O)C2 (configuration not stated)	inactive
COc1ccc(NC(=O)CN(C)CC(=O)Nc2cccc(C(F)(F)F)c2)cc1	inactive
O=C1c2ccccc2C(Nc2ccc3c(c2)OCCO3)N1Cc1ccco1 (configuration not stated)	100 (active)
CCn1c(=O)c(C(=O)NCc2ccc3c(c2)OCO3)c(O)c2ccccc21	inactive
Cc1ccc(C)c(OCCC(=O)OCC(=O)NC(=O)NCc2ccccc2)c1	inactive
CCC(CC)C(=O)Nc1c2c(nn1-c1ccc(C)cc1)CS(=O)(=O)C2	inactive
N=c1oc2ccccc2cc1C(=O)NCc1ccccc1	inactive
COc1ccc(C(=O)Nc2cc(C)c(NC(=O)c3ccccc3OC)cn2)cc1	inactive
O=C(NCCN1CCOCC1)c1ccc2c(c1)N(Cc1ccc(Cl)cc1)CCS2	inactive
COc1cccc(-c2nc(CS(=O)(=O)CC(=O)NCCc3ccc(OC)c(OC)c3)c(C)o2)c1	inactive
COC(=O)C1=C(C)NC(=O)CC1c1ccccc1OC (configuration not stated)	inactive
CC(Oc1ccc2ccccc2c1)C(=O)NNC(=S)NC(=O)c1ccco1 (configuration not stated)	100 (active)
COC(=O)c1ccc(COC(=O)c2c(C)nn(Cc3ccccc3Cl)c2Cl)o1	25 (active)
O=C(Cc1ccccn1)c1ccc(O)cc1O	inactive
CN1C(CC(=O)Nc2ccc(Br)cc2)c2ccccc2CC1(C)C (configuration not stated)	inactive
CO/N=C/CC(=O)c1ccc(OC)cc1	inactive
